Most compounds without a hit are left out; they make up all but 3% or so of the library.
FBA Mtb inh: Mtb fructose-bisphosphate aldolase inhibition | P9WQA3 | inhibition, % at 1 µM | purified M. tuberculosis FBA, fluorescence read-out | 2.3% of 360,000 active; in the data active means inhibition above about 27%;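 further: 0% = vehicle and 100% = reference inhibitor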
Target sequence (P9WQA3 whole entry, looked up): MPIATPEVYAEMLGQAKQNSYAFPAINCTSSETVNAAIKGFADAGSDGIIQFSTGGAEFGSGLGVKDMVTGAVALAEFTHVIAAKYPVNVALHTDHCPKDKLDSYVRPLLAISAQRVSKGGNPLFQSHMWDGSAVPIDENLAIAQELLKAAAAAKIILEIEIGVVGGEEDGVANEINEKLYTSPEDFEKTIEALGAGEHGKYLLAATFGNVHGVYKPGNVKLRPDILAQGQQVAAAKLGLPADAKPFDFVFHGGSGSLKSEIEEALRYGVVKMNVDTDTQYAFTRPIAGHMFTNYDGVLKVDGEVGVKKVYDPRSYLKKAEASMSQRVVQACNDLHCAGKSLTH
GDH-TPI counter: inhibits GDH-TPI coupling enzymes, artifact for Mtb FBA screen; GDH-TPI coupled enzyme counterscreen, NADH absorbance; inhibition, % at 4.8 µM; 1.2% of 360,000 active; AID 588335; in the data active means inhibition above about 30%;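 further: 0% = DMSO wells and 100% = wells lacking the enzyme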
BioA inh: blocks M. tuberculosis BioA enzyme activity; purified M. tuberculosis BioA enzyme, plate reader; inhibition, % at 9.99 µM; 0.096% of 360,000 active; in the data active means inhibition above about 40%
Rv3671c protease: Rv3671c (M. tuberculosis) protease inhibition | 0.048% of 320,000 active | inhibition, % at 5.96 µM; in the data active means inhibition above about 38%;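 further: extracellular domain of Rv3671c used as enzyme; 0% = enzyme with DMSO and 100% = no enzyme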
FadD28 binding: M. tuberculosis FadD28 bisubstrate binding inhibition; FadD28 bisubstrate probe binding, fluorescence polarization; 0.22% of 360,000 active; inhibition, % at 12.5 µM; in the data active means inhibition above about 8.5%, passing the limit was not always enough
Numbers without * were called inactive; . = no result shown; + = active, no number.

SMILES	FBA Mtb inh	GDH-TPI counter	BioA inh	Rv3671c protease	FadD28 binding
COc1cc(/C=C(\C#N)C(=O)NCc2ccccc2)ccc1OCc1ccc(C(=O)O)cc1	-5	59*	0	-11	-1
CCN(C(=O)CCN1C(=O)S/C(=C\c2ccccc2)C1=O)C1CCS(=O)(=O)C1 (stereo unspecified)	-2	43*	1	6	0
CCOc1ccc(-c2cc(NC(=O)c3c(F)cccc3F)c(C(=O)O)s2)cc1	0	32*	-2	.	.
COc1ccc2ccccc2c1/C=N/NC(=O)CC1(C)OCCCO1	-1	10	.	-14	-2
COc1ccc(S(=O)(=O)N(C)C[C@@H]2OCCCC[C@H](C)Oc3ccc(NS(=O)(=O)c4ccc(F)cc4)cc3C(=O)N([C@@H](C)CO)C[C@@H]2C)cc1	.	.	-1	.	.
COC(=O)C1=CN(C(C)C)C=C(C(=O)OC)C1c1cc(Br)c(OC)c(OC)c1	154*	6	.	1	-1
O=C(NCc1cccnc1)c1ccc(=O)oc1	-1	43*	-1	5	-5
C/C=C/c1ccc([C@@H]2[C@@H](CO)N(C(=O)NCCC)[C@@H]2CNC(=O)C2CC2)cc1	.	.	-1	.	.
NCCCCc1ccc2ccc3cccc4ccc1c2c34	2	12	-1	.	-5
Cc1cc(C)nc(N/N=C/c2ccc(N3CCOCC3)cc2)n1	0	35*	-2	2	-1
CCC(=O)N1[C@H](CO)[C@H]2c3ccccc3N(S(=O)(=O)c3ccccc3)C[C@H]21	.	.	-3	.	.
CN1C(=O)C2C(c3ccc(N(C)C)cc3)=NN(Cc3ccccc3)C2C1=O (stereo unspecified)	2	44*	.	8	1
COCCCn1c(=N)c(C(=O)NCC2CCCO2)cc2c(=O)n3ccccc3nc21 (stereo unspecified)	+	14	1	10	0
C[C@@H]1CN([C@H](C)CO)C(=O)Cc2cc(NC(=O)CCCCCC(=O)Nc3ccccc3N)ccc2O[C@H]1CN(C)CC1CCCCC1	.	.	-1	.	.
Cc1nn(-c2ccccc2)cc1/C=N/NC(N)=S	-1	24	-1	5	-2
O=C(NN1C(=O)/C(=C/C=C/c2ccco2)SC1=S)c1ccccc1O	-3	2	-1	15	58*
C[C@@H]1CCCCO[C@@H](CN(C)Cc2ccc(Cl)c(Cl)c2)[C@@H](C)CN([C@@H](C)CO)C(=O)c2cc(NC(=O)c3ccccc3)ccc2O1	.	.	-2	.	.
COc1ccc(Cn2c(N)c(C#N)c3nc4ccccc4nc32)cc1	179*	8	-3	-18	-6
CC(=O)Nc1cccc(-c2cc3c(c4c2ccn4C)C2CCC3O2)c1 (stereo unspecified)	161*	.	4	.	3
O=CNc1cc(-c2ccsc2)cn2c(-c3ccccc3)cnc12	-1	8	0	.	-5
Cc1ccc(/C=N/NC(=O)c2ccc3nc[nH]c3c2)o1	2	63*	2	-5	0
CCCc1c(C(=O)N/N=C/c2cccc3ccccc23)nnn1-c1nonc1N	2	32*	-8	-17	1
O=C(NN1C(=O)c2ccccc2NC1c1ccco1)c1ccccc1 (stereo unspecified)	7	10	1	8	1
Cc1ccc2[nH]c(C)c(/C=N/Nc3nc4ccccc4s3)c2c1	1	38*	-1	19	4
Cc1ccc(S(=O)(=O)Nc2ccc3c(c2)C(=O)N([C@@H](C)CO)C[C@@H](C)[C@@H](CN(C)Cc2ccccc2)O3)cc1	.	.	2	.	.
SMILES	FBA Mtb inh	GDH-TPI counter	BioA inh	Rv3671c protease	FadD28 binding
O=C(c1ccccn1)N1CC[C@@H]2[C@@H](CO)Nc3ccc(Br)cc3[C@@H]21	.	.	6	.	.
COc1ccc(OC)c(-n2c(-c3ccc(S(C)(=O)=O)cc3)cc(C=O)c2C)c1	2	11	-1	3	-4
CCC(=O)NC[C@@H]1[C@@H](c2ccc(C3=CCCC3)cc2)[C@H](CO)N1C(=O)C1CC1	.	.	0	.	.
N#C[C@@H]1[C@@H](c2ccc(-c3cccc(F)c3)cc2)[C@H](CO)N1C(=O)NC1CCCC1	.	.	-3	.	.
COCCNC(=O)c1c(NC(=O)c2ccc(Br)o2)n(Cc2ccccc2)c2nc3ccccc3nc12	27	27	-2	-219	-1
COc1ccc(CCn2c(=N)c(C(=O)NCC3CCCO3)cc3c(=O)n4ccccc4nc32)cc1 (stereo unspecified)	9	12	3	9	-2
NS(=O)(=O)c1ccc(-c2ccc(/C=C3\NC(=S)NC3=O)o2)cc1	-20	6	2	1	10*
Cc1ccc2nc3c(cc(C(=O)NCCc4ccccc4)c(=N)n3CCCN3CCOCC3)c(=O)n2c1	122*	1	0	-5	-6
N#Cc1cc(NC(=O)c2ccc(F)cc2)c(=O)n2c1[nH]c1ccccc12	.	.	.	-1	.
NS(=O)(=O)c1ccc(NC(=S)NC(=O)/C=C/c2ccco2)cc1	1	20	.	-3	1
Nc1nc2n(n1)C(c1cccs1)CC(c1ccc(F)cc1)N2 (stereo unspecified)	13	0	1	-5	-2
Cc1cccc(NC(=O)CN2C(=O)N/C(=C\c3ccccc3OCc3ccc(C(=O)O)cc3)C2=O)c1	0	19	0	-32	42*
CC(C)Cn1c(N)c(C(=O)COC(=O)c2nccnc2N)c(=O)n(C)c1=O	+	15	-1	3	-1
COc1ccccc1OCC(=O)Nc1ccc(-c2nnc(-c3ccco3)o2)cc1	1	23	0	-4	-1
C[C@H]1CN([C@@H](C)CO)S(=O)(=O)c2ccc(C#CC3CC3)cc2O[C@@H]1CN(C)C(=O)c1cnccn1	.	.	0	.	.
COc1c(/C=N/NC(=O)c2ccccc2O)c(CCN(C)C(C)=O)cc2c1OCO2	-3	21	-2	-1	-1
CCc1cc(=O)oc2c3c(cc(OCC(=O)NC4CC4)c12)OC(C)(C)CC3	+	19	1	10	-3
O=C(N/N=C\C=C\c1ccc2c(c1)OCO2)C1COc2cc3ccccc3cc2O1 (stereo unspecified)	0	49*	-1	3	-1
COc1ccc(S(=O)(=O)N(C)C[C@@H]2Oc3ccc(NC(=O)c4ccncc4)cc3C(=O)N([C@@H](C)CO)C[C@@H]2C)cc1	.	.	-1	.	.
COc1ccc(NC(=O)C2CCN(S(=O)(=O)c3c(C)noc3/C=C/N(C)C)CC2)cc1	-5	37*	0	-28	0
COc1cccc(N2CCN(C(=O)c3ccc(CSc4nc5ccncc5[nH]4)cc3)CC2)c1	6	8	0	5	-1
CCCOc1ccc(/C=C/c2c([N+](=O)[O-])c(=O)n(C)c(=O)n2C)cc1	-1	39*	-1	0	-2
COc1cccc(C=O)c1OCCN1C(=O)c2ccccc2C1=O	-1	11	65*	.	-1
C[C@H](CO)N1C[C@H](C)[C@H](CN(C)S(=O)(=O)c2ccc(Oc3ccccc3)cc2)OCc2cn(nn2)CCCC1=O	.	.	0	.	.
Cc1ccc(N(C)S(=O)(=O)c2c(C)noc2/C=C/N(C)C)cc1	4	34*	-1	-16	-1
Cc1nn2c(c1-c1ccccc1)NC1=C(C(=O)CCC1)C2c1ccccc1 (stereo unspecified)	115*	33*	.	-5	-1

Source: PubChem (several laboratories)
